Data from PubChem BioAssay (NCI).
About 79,000 compounds went through this panel and 15% of them were active in at least one assay; those are over-represented in the sample as a whole. Calls of active or inactive are those of the source. Cut-off read from the data, not from the text of the source: active = growth inhibition above about 70%; inactive = the rest.

Test: NCI Yeast Anticancer Drug Screen. Data for the bub3 strain (AID 167)
Conditions: S. cerevisiae bub3 mutant strain, at 5.0 µM (retest, dose inferred, filed as 0.5), active compounds read high
Method in brief: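 Growth of a checkpoint-deficient yeast mutant is measured after compound exposure. Values represent inhibition relative to vehicle.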

| SMILES | growth inhibition |
| --- | --- |
| Clc1ccc(OCC(Cn2ccnc2)c2ccc(Cl)cc2)cc1 (stereo not drawn) | 73% (active) |
| CC(C)C(CC(C)(C)C)OC(=O)Nc1cccc2ccccc12 (stereo not drawn) | 11% (inactive) |
| CC(=O)OC[C@@]1(C)[C@@H]2CC[C@]3(C)[C@H](C(=O)C=C4[C@@H]5CC(C)(C)CC[C@]5(C(=O)O)CC[C@]43C)[C@@]2(C)CC[C@@H]1OC(C)=O | 9% (inactive) |
| CCOC(=O)C[n+]1c(C)sc2ccccc21 | -6% (inactive) |
| O=[N+]([O-])c1ccc(/C=N/O)s1 | -17% (inactive) |
| C=C(C)COc1ccccc1C(OCC)OCC | 0% (inactive) |
| CCCCCCCCCCCCCC1OC(=O)C(C)=C1C(=O)O (stereo not drawn) | -17% (inactive) |
| CC(C)C(Sc1nc(-c2ccccc2)c(-c2ccccc2)[nH]1)c1n[nH]c(=S)n1-c1ccccc1 (stereo not drawn) | -1% (inactive) |
| Cc1ccc(-c2c(C#N)c(S)n(NS(=O)(=O)c3ccccc3)c(=O)c2C#N)cc1 | 53% (inactive) |
| O=C(c1ccccc1)c1ccc2c(c1Cl)C(=O)c1ccccc1C2=O | -8% (inactive) |
| COc1cccc(C2c3cc4c(cc3OC(O)C2C)OCO4)c1O (stereo not drawn) | -4% (inactive) |
| CCC[N+]1=C(/C=C/c2ccc3cccnc3c2O)C(C)(C)c2ccccc21 | 4% (inactive) |
| O=C(/C=C/c1ccccc1Cl)c1ccc(F)cc1 | 33% (inactive) |
| CCN(CC)C(=S)N=Nc1c(O)[nH]c2ccccc12 | 76% (active) |
| C[CH2][Sn]([CH2]C)([O]C(=O)c1ccccc1OC)[O][Sn]([CH2]C)([CH2]C)[O]C(=O)c1ccccc1OC | 35% (inactive) |
| CCCCCCCCCCCCCCCC[N+](C)(C)C(C)c1ccc(OC)cc1 (stereo not drawn) | 98% (active) |
| S=C(NCCc1ccccc1)N/N=C/c1ccc(Cl)cc1 | 52% (inactive) |
| Cc1cc(Nc2ccc(O)c(CN3CCN(Cc4cc(Nc5cc(C)nc(N)n5)ccc4O)CC3)c2)nc(N)n1 | 9% (inactive) |
| CC1C[N+](C)(C)C(C)C(=O)C1(c1ccccc1)c1ccccc1 (stereo not drawn) | -4% (inactive) |
| O=C1C(Cl)=C(Cl)C(=O)C2CC=CCC12 (stereo not drawn) | 91% (active) |

| SMILES | growth inhibition |
| --- | --- |
| C/C(=N/O)c1ccc2c(c1)C(C)c1ccccc1-2 (stereo not drawn) | -62% (inactive) |
| c1ccc(N/N=C2/CCCC3/C(=N\Nc4ccccc4)CCCC23)cc1 (stereo not drawn) | -8% (inactive) |
| CCCC(C)C/C(C)=C\C(C)(C)C1CC(=O)N(CC)C1=O (stereo not drawn) | 4% (inactive) |
| COC(C(=O)C1=C2Oc3c4c(cc(O)c3C(=O)C2C2=C(CCCC2)C1=O)OC(C)(C)C=C4)C(C)CCC=C(C)C (stereo not drawn) | 4% (inactive) |
| Cc1cc(Br)c(NC(=O)CBr)cc1C | -1% (inactive) |
| Cc1ccc(S(=O)(=O)OCCCCOS(=O)(=O)c2ccc(C)cc2)cc1 | -2% (inactive) |
| Cc1ccc([N+](=O)[O-])c2c(NCCCN(C)C)c3ccccc3nc12 | 35% (inactive) |
| CCOC(=O)c1c(N2CCCC2)nsc1Nc1ccc(F)cc1 | 1% (inactive) |
| CC(=O)[C@H]1CC[C@H]2[C@@H]3CC[C@H]4C[C@@H](N5CCOCC5)CC[C@]4(C)[C@H]3CC[C@]12C | 49% (inactive) |
| CC(C)CCCC(C)C1CCC2C3CCC4=CC(O)CCC4(C)C3CCC12C (stereo not drawn) | -5% (inactive) |
| Nc1ccccc1SC(/C=C/NNC1=NC(c2ccccc2)C(c2ccccc2)=NN1)c1ccccc1 (stereo not drawn) | 30% (inactive) |
| CCOC(=O)C1=C(c2ccccc2)OC(N)=C(C#N)C1c1ccc(C)cc1 (stereo not drawn) | 1% (inactive) |
| COC1CC(OC(=O)c2ccccc2)C2OC(c3ccccc3)OCC2O1 (stereo not drawn) | 24% (inactive) |
| O=C(/N=C1\N=Nc2nc(C(C(=O)c3cccs3)c3nc4n(c3O)/C(=N/C(=O)Nc3ccc(Cl)cc3)N=N4)c(O)n21)Nc1ccc(Cl)cc1 (stereo not drawn) | -38% (inactive) |
| C=CCNC(=S)N/N=C(\CCC)c1ccccn1 | 98% (active) |
| O=C(c1cc2c(C(F)(F)F)onc2c2ccccc12)C(F)(F)F | 12% (inactive) |
| O=C1C=CC(=O)C2C1Cc1ccccc1C2c1ccccc1 (stereo not drawn) | 14% (inactive) |
| CC1SC2(C(=O)Nc3ccc([N+](=O)[O-])cc32)N(c2ccc(Cl)cc2)C1=O (stereo not drawn) | 12% (inactive) |
| CC(=O)OCCn1c2nc(=O)[nH]c(=O)c-2nc2cc(C)c(C)cc21 | -1% (inactive) |

Same assay, conditions: S. cerevisiae bub3 mutant strain, at 50.0 µM (retest, dose inferred, filed as 5.0), active compounds read high

| SMILES | growth inhibition |
| --- | --- |
| Clc1ccc(OCC(Cn2ccnc2)c2ccc(Cl)cc2)cc1 (stereo not drawn) | 98% (active) |
| CC(C)C(CC(C)(C)C)OC(=O)Nc1cccc2ccccc12 (stereo not drawn) | 96% (active) |
| CC(=O)OC[C@@]1(C)[C@@H]2CC[C@]3(C)[C@H](C(=O)C=C4[C@@H]5CC(C)(C)CC[C@]5(C(=O)O)CC[C@]43C)[C@@]2(C)CC[C@@H]1OC(C)=O | 91% (active) |
| CCOC(=O)C[n+]1c(C)sc2ccccc21 | 15% (inactive) |
| O=[N+]([O-])c1ccc(/C=N/O)s1 | 99% (active) |
| C=C(C)COc1ccccc1C(OCC)OCC | 20% (inactive) |
| CCCCCCCCCCCCCC1OC(=O)C(C)=C1C(=O)O (stereo not drawn) | -25% (inactive) |
| CC(C)C(Sc1nc(-c2ccccc2)c(-c2ccccc2)[nH]1)c1n[nH]c(=S)n1-c1ccccc1 (stereo not drawn) | 98% (active) |
| Cc1ccc(-c2c(C#N)c(S)n(NS(=O)(=O)c3ccccc3)c(=O)c2C#N)cc1 | 94% (active) |
| O=C(c1ccccc1)c1ccc2c(c1Cl)C(=O)c1ccccc1C2=O | -11% (inactive) |
| COc1cccc(C2c3cc4c(cc3OC(O)C2C)OCO4)c1O (stereo not drawn) | 27% (inactive) |
| CCC[N+]1=C(/C=C/c2ccc3cccnc3c2O)C(C)(C)c2ccccc21 | 98% (active) |
| O=C(/C=C/c1ccccc1Cl)c1ccc(F)cc1 | 51% (inactive) |
| CCN(CC)C(=S)N=Nc1c(O)[nH]c2ccccc12 | 99% (active) |
| C[CH2][Sn]([CH2]C)([O]C(=O)c1ccccc1OC)[O][Sn]([CH2]C)([CH2]C)[O]C(=O)c1ccccc1OC | 94% (active) |
| CCCCCCCCCCCCCCCC[N+](C)(C)C(C)c1ccc(OC)cc1 (stereo not drawn) | 98% (active) |
| S=C(NCCc1ccccc1)N/N=C/c1ccc(Cl)cc1 | 65% (inactive) |
| Cc1cc(Nc2ccc(O)c(CN3CCN(Cc4cc(Nc5cc(C)nc(N)n5)ccc4O)CC3)c2)nc(N)n1 | 95% (active) |
| CC1C[N+](C)(C)C(C)C(=O)C1(c1ccccc1)c1ccccc1 (stereo not drawn) | -2% (inactive) |
| O=C1C(Cl)=C(Cl)C(=O)C2CC=CCC12 (stereo not drawn) | 99% (active) |

| SMILES | growth inhibition |
| --- | --- |
| C/C(=N/O)c1ccc2c(c1)C(C)c1ccccc1-2 (stereo not drawn) | -54% (inactive) |
| c1ccc(N/N=C2/CCCC3/C(=N\Nc4ccccc4)CCCC23)cc1 (stereo not drawn) | 98% (active) |
| CCCC(C)C/C(C)=C\C(C)(C)C1CC(=O)N(CC)C1=O (stereo not drawn) | 95% (active) |
| COC(C(=O)C1=C2Oc3c4c(cc(O)c3C(=O)C2C2=C(CCCC2)C1=O)OC(C)(C)C=C4)C(C)CCC=C(C)C (stereo not drawn) | 92% (active) |
| Cc1cc(Br)c(NC(=O)CBr)cc1C | 96% (active) |
| Cc1ccc(S(=O)(=O)OCCCCOS(=O)(=O)c2ccc(C)cc2)cc1 | 2% (inactive) |
| Cc1ccc([N+](=O)[O-])c2c(NCCCN(C)C)c3ccccc3nc12 | 97% (active) |
| CCOC(=O)c1c(N2CCCC2)nsc1Nc1ccc(F)cc1 | 92% (active) |
| CC(=O)[C@H]1CC[C@H]2[C@@H]3CC[C@H]4C[C@@H](N5CCOCC5)CC[C@]4(C)[C@H]3CC[C@]12C | 81% (active) |
| CC(C)CCCC(C)C1CCC2C3CCC4=CC(O)CCC4(C)C3CCC12C (stereo not drawn) | 97% (active) |
| Nc1ccccc1SC(/C=C/NNC1=NC(c2ccccc2)C(c2ccccc2)=NN1)c1ccccc1 (stereo not drawn) | 30% (inactive) |
| CCOC(=O)C1=C(c2ccccc2)OC(N)=C(C#N)C1c1ccc(C)cc1 (stereo not drawn) | 50% (inactive) |
| COC1CC(OC(=O)c2ccccc2)C2OC(c3ccccc3)OCC2O1 (stereo not drawn) | 80% (active) |
| O=C(/N=C1\N=Nc2nc(C(C(=O)c3cccs3)c3nc4n(c3O)/C(=N/C(=O)Nc3ccc(Cl)cc3)N=N4)c(O)n21)Nc1ccc(Cl)cc1 (stereo not drawn) | 27% (inactive) |
| C=CCNC(=S)N/N=C(\CCC)c1ccccn1 | 95% (active) |
| O=C(c1cc2c(C(F)(F)F)onc2c2ccccc12)C(F)(F)F | 42% (inactive) |
| O=C1C=CC(=O)C2C1Cc1ccccc1C2c1ccccc1 (stereo not drawn) | 98% (active) |
| CC1SC2(C(=O)Nc3ccc([N+](=O)[O-])cc32)N(c2ccc(Cl)cc2)C1=O (stereo not drawn) | 98% (active) |
| CC(=O)OCCn1c2nc(=O)[nH]c(=O)c-2nc2cc(C)c(C)cc21 | 1% (inactive) |
